A short description of experiment [1]: qHTS drug screen for cell cycle checkpoint inhibitors in PARPi-resistant BRCA-mutant ovarian cancer cell lines. (AID 1963452; calls by dose curve). To be noted: PEO1/OlaR viability, CellTiter-Glo luminescence, 96 h, stronger effect = lower value. Summed up: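 PEO1, PEO4 and PEO1/OlaR ovarian cancer cells, 600 per well, exposed 96 h at 37C to a dilution series. Viability read by CellTiter-Glo luminescence, normalized to DMSO and empty wells; activity summarized as Z-AUC.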

Experiment [2] is described as follows: qHTS profiling for inhibitors of Plasmodium falciparum proliferation (AID 504749). Also: nearly all actives have a fitted effect of over 60% in size. Also: potency is read from the fitted curve at half-maximal effect.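 As to activity, negative = inhibition: 0% = DMSO vehicle and full inhibition = artemisinin control.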 To be noted: P. falciparum in erythrocytes, SYBR Green DNA, 72 h. An outline of the steps:
(§1)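 P. falciparum-infected erythrocytes (0.3% parasitemia, 2.5% hematocrit final) were exposed to compounds for 72 h at 37 C in 5% CO2, then lysed with SYBR Green buffer overnight at room temperature; parasite DNA fluorescence was normalized to artemisinin and DMSO controls.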
(In general: qHTS replaces the single test concentration by a dilution series.)

For another experiment, the system named is 7G8. Described as above. To be noted: P. falciparum in erythrocytes, SYBR Green DNA, 72 h; series mostly up to 28.7 µM. An outline of the steps:
as §1

A further experiment deals with AS120. The description is as above. To be noted: P. falciparum in erythrocytes, SYBR Green DNA, 72 h; series mostly up to 28.7 µM. An outline of the steps: as §1
The test system of the next experiment is C2A. The description is as above. To be noted: P. falciparum in erythrocytes, SYBR Green DNA, 72 h; series mostly up to 28.7 µM. Summed up: as §1
The subject of another experiment is 3D7. Described as above. To be noted: P. falciparum in erythrocytes, SYBR Green DNA, 72 h; series mostly up to 28.7 µM. Summed up:
as §1

The next experiment concerns AA1029. The description is as above. To be noted: P. falciparum in erythrocytes, SYBR Green DNA, 72 h; series mostly up to 28.7 µM. Summed up: as §1
A further experiment concerns ATS189. Described as above. To be noted: P. falciparum in erythrocytes, SYBR Green DNA, 72 h; series mostly up to 28.7 µM. An outline of the steps: as §1
The subject of another experiment is ATS95. The experiment is described as above. To be noted: P. falciparum in erythrocytes, SYBR Green DNA, 72 h; series mostly up to 28.7 µM. An outline of the steps: as §1
[3] abbreviates: measured here: PEO1 parental Z-AUC.
[4] abbreviates: at 28.7 µM (top of the series), parasite line A.
[5] abbreviates: at 28.7 µM (top of the series), parasite line B.

Results filed as inconclusive are left out. Activity calls are given as the source filed them. Unless noted, calls follow the shape of the dose curve; as a rule, active = well fitted inhibition curve with a large enough effect; inconclusive = small, poorly fitted or top-dose-only effect; inactive = flat fitted curve, though single readings scatter.

`Cc1sc2c(c1C)C(c1ccc(Cl)cc1)=N[C@@H](CC(=O)OC(C)(C)C)c1nnc(C)n1-2`: the results for the Z-AUC in [1], in [1] (setting [3]) and in experiment [1] (measured here: PEO4 Z-AUC) were -0.873 (inactive), -0.421 and -0.731, respectively.
Consider `O=C(O)C(=O)c1cn(Cc2ccccc2)c2ccc(-c3ccc(OC(F)(F)F)cc3)cc12`, for which the Z-AUC in [1] is -0.0319 (inactive); in experiment [1] (setting [3]) it was 0.702; in experiment [1] (measured here: PEO4 Z-AUC) it was 0.863.
As to `Cn1cc(C2=C(c3cn(C4CCN(Cc5ccccn5)CC4)c4ccccc34)C(=O)NC2=O)c2ccccc21`, the Z-AUC is -0.351 (inactive) in experiment [1], 0.347 in experiment [1] (setting [3]) and 0.154 in [1] (measured here: PEO4 Z-AUC).
With `COC1(CS(=O)c2ccccc2)CCN(CCc2c[nH]c3ccc(F)cc23)CC1` (stereo unspecified), the values for the Z-AUC in [1], in [1] (setting [3]) and in experiment [1] (measured here: PEO4 Z-AUC) were 0.788 (inactive), 0.436 and 0.362, respectively.
As for `C=C1C[C@@H]2[C@H](CC[C@]3(C)C(=O)CC[C@@H]23)[C@@]2(C)C=CC(=O)C=C12`, the Z-AUC in experiment [1] was 1.28 (inactive); in experiment [1] (setting [3]) it was 0.968; in [1] (measured here: PEO4 Z-AUC), 1.01.
Consider `C[C@@H]1O[C@@H](O[C@H]2C[C@@H](O)[C@]3(CO)[C@H]4[C@H](O)C[C@]5(C)[C@@H](C6=CC(=O)OC6)CC[C@]5(O)[C@@H]4CC[C@]3(O)C2)[C@H](O)[C@H](O)[C@H]1O`, for which the Z-AUC was -1.08 (inactive) in experiment [1], -2.2 in [1] (setting [3]) and -1.63 in experiment [1] (measured here: PEO4 Z-AUC).
In the same order, the values of `CN(C)[C@@H]1C(=O)C(C(N)=O)=C(O)[C@@]2(O)C(=O)C3=C(O)c4c(O)cccc4[C@@](C)(O)[C@H]3C[C@@H]12` are 1.23 (inactive), 0.408 and 1.42.
With `O=c1[nH]c2ccccc2n1CCCN1CCC(n2c(=O)[nH]c3cc(Cl)ccc32)CC1`, the results for the Z-AUC in experiment [1], in experiment [1] (setting [3]) and in experiment [1] (measured here: PEO4 Z-AUC) were 1.58 (inactive), 0.892 and 0.827, respectively. In addition, the Potency was 11.2 µM (active) in experiment [2] (parasite line A), 1.41 µM (active) in the experiment with 7G8, 5.01 µM (active) with AS120 and 11.2 µM (active) in the experiment on C2A.
`CC(CCc1ccccc1)NC(C)C(O)c1ccc(O)cc1` (stereo unspecified): the activity, negative = inhibition in experiment [2] (setting [4]) was 8.41% (inactive); in experiment [2] (setting [5]) it was 8.3% (inactive). Moreover, the Potency result in the experiment on 3D7 was “inactive”.
In the case of `COC[C@H]1OC(=O)c2coc3c2[C@@]1(C)C1=C(C3=O)C2CCC(=O)[C@@]2(C)C[C@H]1OC(C)=O` (stereo partly specified), the Z-AUC in [1] is 0.865 (inactive); in [1] (setting [3]), 0.666; in experiment [1] (measured here: PEO4 Z-AUC), 0.563.
Turning to `Cc1cccc(C)c1NC(=O)CN1CCCC1=O`, the Z-AUC in experiment [1] was 0.64 (inactive); in [1] (setting [3]) it was 0.59; in experiment [1] (measured here: PEO4 Z-AUC), 1.08.
In the case of `CN(C)CCN(C)CCc1ccc(Cl)c(Cl)c1`, the Z-AUC in [1] is 1.45 (inactive); in [1] (setting [3]) it was 1.36; in experiment [1] (measured here: PEO4 Z-AUC), 1.58.
In the same order, the values of `CNCC(O)c1ccc(O)cc1` (stereo unspecified) are -0.876 (inactive), -0.301 and -0.927.
For `NCC1(CC(=O)O)CCCCC1`, the Z-AUC in experiment [1] is 0.463 (inactive); in experiment [1] (setting [3]) it was 0.917; in experiment [1] (measured here: PEO4 Z-AUC), -0.172. The activity, negative = inhibition is 5.08% (inactive) in experiment [2] (at 12.8 µM (top of the series), parasite line A) and 1.35% (inactive) in experiment [2] (at 12.8 µM (top of the series), parasite line B). Also, the Potency result in the experiment on 3D7, with 7G8, with AA1029, with AS120, in the experiment on ATS189 and in the experiment with ATS95 was “inactive” each time. Besides, the Potency result in the experiment on C2A is “inactive”.
`CNC(=O)c1ccc(N2C(=S)N(c3ccc(C#N)c(C(F)(F)F)c3)C(=O)C23CCC3)cc1F`: the Z-AUC in experiment [1] was 1.87 (inactive); in experiment [1] (setting [3]), 1.38; in experiment [1] (measured here: PEO4 Z-AUC), 1.39.
As for `N[C@@H]1C[C@H]1c1ccccc1`, the Z-AUC is 0.628 (inactive) in experiment [1], 1.13 in experiment [1] (setting [3]) and 0.895 in experiment [1] (measured here: PEO4 Z-AUC).
Take `C=C(C)[C@H]1Cc2c(ccc3c2O[C@@H]2COc4cc(OC)c(OC)cc4[C@@H]2C3=O)O1`: the Z-AUC is -1.61 (inactive) in [1], -2.63 in experiment [1] (setting [3]) and -1.87 in [1] (measured here: PEO4 Z-AUC). In addition, the activity, negative = inhibition in [2] (setting [4]) is -0.828% (inactive); in [2] (setting [5]) it was -4.67% (inactive). Further, the Potency entry in the experiment with 3D7, in the experiment on AA1029, in the experiment on AS120, in the experiment on ATS189, in the experiment on ATS95 and with C2A was “inactive” each time. Besides, the Potency in the experiment with 7G8 is 10 µM (active).
Regarding `C[C@]12CCC(=O)C(O)=C1CC[C@@H]1[C@@H]2CC[C@]2(C)C(=O)CC[C@@H]12`, the Z-AUC in experiment [1] was 0.873 (inactive); in experiment [1] (setting [3]) it was 1.02; in [1] (measured here: PEO4 Z-AUC), 1.06.

The values above are taken from PubChem BioAssay (NCATS).
